Reference: PubChem BioAssay (NCI)
This is part of a sample that, as a whole, favours compounds with a hit. Of some 79,000 tested, about 15% had one in any assay. Unmarked numbers belong to inactive results. Active and inactive are the calls of the source. No stated cut-off is given here; in the data, active means growth inhibition above about 70%; inactive means the rest.

Test: NCI Yeast Anticancer Drug Screen. Data for the sgs1 strain (AID 173);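 further: 0% = growth of vehicle-only control cultures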
Conditions: S. cerevisiae sgs1 mutant, stronger effect = higher value
Description: Growth inhibition of yeast strains with defined genetic alterations is measured as a screen for potential anti-cancer activity. Selected strains with alterations in DNA damage repair or cell cycle control were exposed to compounds and growth inhibition was measured relative to vehicle treated controls. The strain used in this assay is sgs1

SMILES | growth inhibition (at 1.2 µM) | growth inhibition (at 3.7 µM) | growth inhibition (at 11.0 µM) | growth inhibition (at 33.0 µM) | growth inhibition (at 100.0 µM)
CC(C)=NOC(=O)Nc1ccc(Cl)cc1 | -16% | -12% | -14% | 33% | 84% (active)
CC[n+]1oc(C(=O)c2ccc(Cl)cc2)c(-c2ccccc2)c1-c1ccccc1.[Cl][Fe]([Cl])([Cl])[Cl] | 0% | -1% | 18% | 59% | 87% (active)
CC[N+](CC)(CC)c1ccccc1 | -15% | -21% | -22% | -19% | -23%
CNC(=O)OCc1c(COC(=O)NC)c(-c2ccc(Cl)c(Cl)c2)n2c1SCC2 | -1% | -1% | 1% | 12% | 72% (active)
CC(NCCN(C)C)C1CCC2C3CCc4cc(O)ccc4C3CCC12C (stereo not given) | 3% | 9% | 42% | 87% (active) | 96% (active)
CCCC(=O)Oc1c(C)cc([N+](=O)[O-])cc1[N+](=O)[O-] | 5% | 27% | 99% (active) | 99% (active) | 99% (active)
CCCC(=O)Oc1ccc(/C=N/NC(N)=S)nc1 | -10% | -5% | -2% | -9% | -1%
Cc1cc(-c2cc(C)c(O)c(C(C)(C)C)c2)cc(C(C)(C)C)c1O | -20% | -8% | -6% | 30% | 59%
